High-throughput results deposited in PubChem BioAssay by several laboratories.
Bim-Mcl-1: inhibitors of Bim peptide binding to Mcl-1, primary screen, biochemical, bead-based flow cytometry, multiplex | inhibition, % at 10 µM | AID 1009, 2008 | Bim peptide-Mcl-1 binding | 190,000 compounds, 0.1% hits; in the data active means inhibition above about 40%
Target sequence (Q07820 whole entry, looked up): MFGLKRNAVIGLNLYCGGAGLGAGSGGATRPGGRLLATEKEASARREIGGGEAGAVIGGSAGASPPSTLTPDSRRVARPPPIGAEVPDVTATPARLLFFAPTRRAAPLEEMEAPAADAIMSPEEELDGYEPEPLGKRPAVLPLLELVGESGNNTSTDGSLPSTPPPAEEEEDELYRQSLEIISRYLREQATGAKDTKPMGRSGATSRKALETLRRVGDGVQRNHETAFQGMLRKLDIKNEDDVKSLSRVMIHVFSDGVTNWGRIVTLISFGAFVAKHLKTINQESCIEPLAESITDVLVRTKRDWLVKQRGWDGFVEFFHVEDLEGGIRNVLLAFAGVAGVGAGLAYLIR
Mcl1-Noxa inh: Mcl-1/Noxa binding inhibitors, primary screen, biochemical, TR-FRET, 1536-well | 220,000 compounds, 1.5% hits | TR-FRET Mcl-1/Noxa peptide binding, 2 h | inhibition, % at 21.7 µM | Induced myeloid leukemia cell differentiation protein Mcl-1 (Homo sapiens), Q07820;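 active means compounds that cut the protein-peptide binding signal by more than 50% relative to plate controls in a single-dose test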;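 further: His-tagged Mcl-1 with rhodamine Noxa BH3 peptide and terbium anti-His antibody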
Mcl1-Bid inh: Mcl-1/Bid binding inhibitors, primary screen, biochemical, TR-FRET, 1536-well; 220,000 compounds, 0.97% hits; inhibition, % at 21.7 µM; TR-FRET Mcl-1/Bid-Dy647 peptide binding; AID 1021, 2008;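 active means compounds that cut the binding signal by more than half at the single screening dose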;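 further: His-tagged Mcl-1 with europium anti-His antibody binding Bid BH3 peptide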
MCL1 BIM primary: inhibitors of MCL1 binding to BIM-BH3, primary screen, biochemical, fluorescence polarization; inhibition, % at 10.9 µM; 320,000 compounds, 0.68% hits; GST-MCL1 / FITC-Bim-BH3 fluorescence polarization;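 active means inhibition above the mean inhibition of all tested compounds plus 3 SD, set per campaign, cut at about 40% in these data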;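 further: higher means more loss of mP so more displacement of Bim peptide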
Bcl-xL conf: Bcl-xL inhibitors blocking Bim BH3 binding, confirmation, counter-screen for MCL1 inhibitor project, biochemical, fluorescence polarization; shares compounds with MCL1 BIM primary; GST-Bcl-xL / FITC-Bim BH3 peptide FP binding; inhibition, % at 10.9 µM; 1,700 compounds, 54% hits; AID 2166, 2009;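 active means inhibition above a cutoff equal to the mean inhibition of all tested compounds plus 3 SD, cut at about 30% in these data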
Target sequence (Q07817 whole entry, looked up): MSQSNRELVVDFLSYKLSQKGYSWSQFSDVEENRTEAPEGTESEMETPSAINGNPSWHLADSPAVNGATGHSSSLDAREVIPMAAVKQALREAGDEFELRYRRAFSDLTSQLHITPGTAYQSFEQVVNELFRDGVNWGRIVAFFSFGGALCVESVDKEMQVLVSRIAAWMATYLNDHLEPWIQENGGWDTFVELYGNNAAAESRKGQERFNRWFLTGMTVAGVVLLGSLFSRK
MCL1 BIM confirm: inhibitors of MCL1 binding to BIM-BH3, confirmation, biochemical, fluorescence polarization, triplicate | shares compounds with MCL1 BIM primary | GST-MCL1 / FITC-Bim-BH3 fluorescence polarization | inhibition, % at 10.9 µM | 1,700 compounds, 61% hits | AID 2168, 2009;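 active means inhibition above the average of all tested compounds plus 3 SD, cut at about 40% in these data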
A number is an active result; - = inactive; . = no result shown; + = active, no number. The list is not random: actives were taken first. Their share in the collection is about 2%.

SMILES	Bim-Mcl-1	Mcl1-Noxa inh	Mcl1-Bid inh	MCL1 BIM primary	Bcl-xL conf	MCL1 BIM confirm
Cc1ccccc1N1C(=O)c2sc3nc4c(c(=O)n3c2C1=O)CCC4	-	-	-	-	.	.
C#CCOCCOCCOCCNc1nc(N2CCN(C(=O)[C@H](CCC(=O)O)n3cc(C(N)CC(C)C)nn3)CC2)nc(N2CCN(C(=O)[C@H](CCC(=O)O)n3cc(C(N)[C@H](C)CC)nn3)CC2)n1 (stereo partly specified)	-	-	76.0	-	.	.
O=C1CCC(=O)N1c1nc2n(n1)C(c1ccccc1)C=C(c1ccc(Br)cc1)N2 (stereo unspecified)	-	-	-	-	.	.
Cc1ccc2cc3c(nc2c1)OCC3	.	-	-	-	.	.
CN1CCC2(CC1)C1CN(C)CC=C1C(C#N)=C(N)C2(C#N)C#N (stereo unspecified)	-	-	-	140	117	146
C=CCc1cccc(/C=N/NC(=O)CNc2cccc3ccccc23)c1O	-	-	-	47	-	54
CC(C)C1NC2(C(=O)c3ccccc3C2=O)C2C(=O)N(c3ccc(F)cc3)C(=O)C12 (stereo unspecified)	-	-	-	64	-	-
COc1ccc(NS(=O)(=O)c2ccc(NC(=S)NC(=O)c3cccc(F)c3)cc2)nn1	-	-	-	42	-	-
NC(=S)n1[nH]c(-c2ccc([N+](=O)[O-])cc2)c(N=Nc2ccc(Cl)cc2)c1=O	-	73.1	97.8	.	.	.
CCOC(=O)CC1(c2ccccc2)CCOC(C)(C)C1 (stereo unspecified)	-	-	-	-	.	.
CCCCNc1c(N)n(CCCC)c(=O)[nH]c1=O	-	-	-	52	56	79
CN1CCN(c2ccccc2NC(=O)c2ccc(-c3ccc(Cl)cc3Cl)o2)CC1	-	65	-	-	.	.
CC(C)(C)OC(=O)NCCCC1=CC2=CC(=O)C(C)(OC(=O)C3CCCC3)C(=O)C2=CO1 (stereo unspecified)	.	.	.	74	48	66
COc1cc2c(cc1OC)-c1cc(NC3CCCCC3)nc(=O)n1CC2	-	-	-	-	.	.
O=C(c1nc2n(n1)C(c1ccc(Cl)cc1)C=C(c1ccccc1)N2)N1CCOCC1 (stereo unspecified)	-	-	-	75	71	89
O=C(O[C@@H]1OC2COC(=O)c3cc(O)c(O)c(O)c3-c3c(cc(O)c(O)c3O)C(=O)O[C@@H]([C@H]1O)[C@@H]2O)c1cc(O)c(O)c(O)c1	-	113	-	91	74	87
CCCN(CCC)CCNc1c(NC2CCN(C(=O)OCC)CC2)c(=O)c1=O	-	-	-	-	.	.
O=[N+]([O-])c1cc(CN2CCCC2)c2cccnc2c1O	-	75	-	88	-	94
COc1ccccc1C1C=C(c2ccc(Cl)cc2)Nc2nc(NS(C)(=O)=O)nn21 (stereo unspecified)	-	-	-	71	46	59
CCC(=O)Nc1ccc2nc3c(=O)[nH]c(=S)[nH]c3nc2c1	.	.	.	98	107	161
Nc1n[nH]c2cc(=O)n(-c3cccc(C(F)(F)F)c3)nc12	-	-	-	60	38	54
O=C(NC1CCCC1)C(c1ccccc1)N(C(=O)c1csnn1)c1ccccc1F (stereo unspecified)	.	.	.	-	.	.
O=C1CCCC2=C1C(c1cn(-c3ccccc3)nc1-c1cccs1)c1c([nH]c(=O)[nH]c1=O)N2 (stereo unspecified)	-	62.2	-	-	.	.
C=CCN1C(=O)/C(=C2/Sc3ccccc3N2CC)SC1=S	.	.	.	-	.	.
CCCCn1c(N)c(NCCC)c(=O)[nH]c1=O	-	-	-	50	-	-
SMILES	Bim-Mcl-1	Mcl1-Noxa inh	Mcl1-Bid inh	MCL1 BIM primary	Bcl-xL conf	MCL1 BIM confirm
O=C(COC(=O)c1ccccc1Br)NCCC1=CCCCC1	-	-	-	-	.	.
CN1CCN(C(=O)c2ccccc2NC(=O)c2cccc(Cl)c2)CC1	.	.	.	-	.	.
CCCCn1c(=O)[nH]c2nc3cc(NC(C)=O)ccc3nc2c1=O	.	-	-	59	75	95
CCNc1ccc(C(=O)NN=C2CCCC2)cc1[N+](=O)[O-]	-	-	-	-	.	.
CC(=O)n1c(C=Nc2ccc(Cl)cc2)c(O)c2ccccc21	.	-	-	59	154	185
CN(C(=O)CSc1nnc(-c2ccncc2)n1Cc1ccccc1)C1CCS(=O)(=O)C1 (stereo unspecified)	-	-	-	-	.	.
COc1cc(NC(=O)COc2ccccc2Cl)ccc1NC(=O)c1cccs1	.	.	.	-	.	.
CCCCn1c(N)c(NCc2ccccc2OC)c(=O)[nH]c1=O	-	-	-	-	.	.
C/C(=N\NC(=O)c1cc(O)cc(O)c1)c1ccc(NC(=O)Cc2ccccc2)cc1	.	.	.	78	46	93
CC(=O)Nc1nc2n(n1)C(c1ccc(Cl)cc1)C=C(C)N2 (stereo unspecified)	-	-	-	-	.	.
COC(=O)c1ccc(C(=O)OC)c(NC(=O)COC(=O)CCOc2ccc(C)cc2)c1	.	.	.	-	.	.
CCOC(=O)c1nn(-c2ccccc2)c(=O)c(C#N)c1C	-	-	-	-	.	.
COc1ccc(NC(=O)C2Cc3ccccc3CN2C(=O)c2ccccc2)cn1 (stereo unspecified)	-	-	-	77	75	93
O=C(NNC(=O)c1ccccc1O)c1ccc(Cl)cc1	-	-	-	-	.	.
Cn1c(CC(=O)Nc2ccccc2)cc2ccccc21	.	.	.	-	.	.
COc1ccc(Cl)cc1C(=O)NCC(=O)OCc1ccccc1	.	.	.	-	.	.
O=C(c1ccc2nc(-c3ccco3)c(-c3ccco3)nc2c1)N1CCN(c2ncccn2)CC1	-	100	-	81	35	50
COc1ccc(-c2csc(NC(=O)C3CC(=O)N(Cc4ccco4)C3)n2)cc1 (stereo unspecified)	-	-	-	-	.	.
C/C=C\C(=O)Nc1cccc(C2=NOC3(C2)C[C@@H](C(N)=O)N(C(=O)C2(C)CC2)C3)c1 (stereo partly specified)	.	-	-	-	.	.
O=C1OC(Nc2cc(Br)cc3cccnc23)c2ccccc21 (stereo unspecified)	-	-	-	90	56	68
